Bioassay records deposited in PubChem by The Scripps Research Institute Molecular Screening Center.
hcDAF-12 act: activators of H. contortus DAF-12 nuclear receptor; HEK293 hcDAF-12 lit1-tk-luc reporter, luminescence; 0% DMSO, 100% Δ7-dafachronic acid; activation, % at 6.8 µM; 370,000 tested, 1.4% active;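 active = activation above the mean of all tested compounds plus 3 SD, cut at about 5.5% in these data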
DAX1 inh-1: inhibitors of DAX1 repression of SF-1 activated StAR promoter. AID 652010. 370,000 tested, 1.1% active. inhibition, % at 6.8 µM. HEK293T StAR-luciferase reporter, SF-1/DAX-1 repression relief;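 active = inhibition above the mean over all tested compounds plus 3 SD, cut at about 3.6% in these data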;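 also: higher inhibition means more luminescence from relief of DAX-1 repression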
ssDAF12 agonist: activators of S. stercoralis DAF-12 nuclear receptor | HEK293 ssDAF-12/GRIP1 lit1-tk-luc reporter, luminescence; % of 3 µM dafachronic acid response | activation, % at 6.8 µM | 370,000 tested, 1% active | AID 652126;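 active = activation above the mean over all tested compounds plus 3 SD, cut at about 0.9% in these data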
DAX1 inh-2: inhibitors of human orphan nuclear receptor DAX1 (NR0B1) | P51843 | inhibition, % at 6.75 µM | HEK293 Gal4-DAX1 luciferase reporter, luminescence | AID 504766 | 340,000 tested, 0.99% active;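 active = inhibition above the mean over all tested compounds plus 3 SD, cut at about 4.2% in these data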;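 also: inhibition shows as a rise in luminescence from relieved DAX1 repression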
hgDAF-12 ag: activates the H. glycines DAF-12 receptor ligand-binding domain. activation, % at 6.8 µM. 370,000 tested, 1.8% active. HEK293 GAL4-hgDAF12 UAS-luciferase reporter, agonist luminescence; normalized to butyrate control;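 active = activation above a cutoff set at the mean of all screened compounds plus 3 SD, cut at about 10% in these data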
SMARCA2 act: activators of SMARCA2 function; AID 652017; 370,000 tested, 1% active; MG213 cells, MMTV-luciferase reporter, dexamethasone, overnight; activation, % at 9.1 µM; in the data active = activation above about 7.8%
LXR ag: activates human LXR-beta, counter-screen for hcDAF-12 agonists; 3,400 tested, under 10 active; activation, % at 6.8 µM; HEK293 Gal4-LXR tk-luc reporter, luminescence, 24 h; normalized: DMSO 0%, positive control 100%; shares compounds with hcDAF-12 act; AID 743027;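 active = mean percent activation of the reporter above a cutoff set as the average over tested compounds plus their standard deviation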
Target sequence (P55055 whole entry, looked up, the tested form may be a part): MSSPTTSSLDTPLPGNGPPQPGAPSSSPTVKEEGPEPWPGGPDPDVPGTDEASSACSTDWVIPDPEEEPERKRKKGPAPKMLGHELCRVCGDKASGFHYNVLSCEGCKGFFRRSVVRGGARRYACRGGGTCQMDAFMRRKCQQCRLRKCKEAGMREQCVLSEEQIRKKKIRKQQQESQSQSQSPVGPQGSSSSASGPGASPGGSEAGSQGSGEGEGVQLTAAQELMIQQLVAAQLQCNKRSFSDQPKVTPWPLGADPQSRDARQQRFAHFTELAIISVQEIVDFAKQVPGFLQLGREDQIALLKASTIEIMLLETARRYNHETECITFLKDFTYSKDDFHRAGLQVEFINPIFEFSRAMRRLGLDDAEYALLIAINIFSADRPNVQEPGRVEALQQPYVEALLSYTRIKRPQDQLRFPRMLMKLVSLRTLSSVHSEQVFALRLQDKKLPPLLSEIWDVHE
hcDAF12 ag: hcDAF-12 agonism, confirmation assay; shares compounds with hcDAF-12 act; activation, % at 6.8 µM; 3,400 tested, 61% active; HEK293 hcDAF-12 lit1-tk-luc reporter, luminescence; % of Δ7-dafachronic acid response;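 active = mean activation across triplicate tests above the threshold derived from the earlier primary screen, cut at about 5.5% in these data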
Large screens that a line does not name were inactive (follow-up assays come after a bar, where shown). This is a sample that favours compounds with a hit; in the whole collection about 4.8% have one here.

CCCCCCN1CCN(C2CN(Cc3cn(Cc4ccccc4)nn3)S(=O)(=O)C2)CC1 (stereo not given)	none (no result: DAX1 inh-2)
CC(C)(C)c1ccc(/C=C/C(=O)NC2=NCCS2)cc1	hcDAF-12 act 6.6 | LXR ag inactive | hcDAF12 ag 5.7
CSc1ccc(C2NN=C(c3ccccc3)S2)cc1 (stereo not given)	hcDAF-12 act 12, ssDAF12 agonist 2.3, hgDAF-12 ag 15 (no result: DAX1 inh-2) | LXR ag inactive | hcDAF12 ag 14
COc1cccc(CC(=O)N2CCC(n3nccc3NC(=O)C3CCOC3)CC2)c1 (stereo not given)	hcDAF-12 act 6.9 | LXR ag inactive | hcDAF12 ag inactive
CCc1ccc2oc(-c3cc(N)ccc3O)nc2c1	hcDAF-12 act 8.3 | LXR ag inactive | hcDAF12 ag 7.7
Cc1cc(NC(=O)C2Oc3ccccc3OC2C)no1 (stereo not given)	hcDAF-12 act 7.0 | LXR ag inactive | hcDAF12 ag inactive
Cc1c(NC(=O)c2ccc(Cl)nc2)cccc1-c1nc2cccnc2s1	none
Cn1c(=O)c2c(-c3ccccc3)n(-c3ccccc3Br)cc2n(C)c1=O	none (no result: DAX1 inh-2)
CNC(=O)CSc1ncnc2c1cnn2-c1ccccc1	hcDAF-12 act 7.4 | LXR ag inactive | hcDAF12 ag inactive
COc1ccc(NC(=O)NC(C)c2ccccc2)cc1 (stereo not given)	none
N#CC1(NC(=O)CSc2nc3ccccc3s2)CCCCC1	none
O=C1c2ccccc2-c2nnc(-c3ccccc3)cc21	hcDAF-12 act 7.6, ssDAF12 agonist 1.8 | LXR ag inactive | hcDAF12 ag 6.0
Cc1occc1C(=O)NNC(=S)NC(=O)COc1ccc(Cl)cc1Cl	none
CCN(C(=O)C1CCCO1)c1ccccc1 (stereo not given)	none
CCC(C)NC(=O)Cn1cnc2sc(C)c(S(=O)(=O)N3CCN(c4ccccc4OC)CC3)c2c1=O (stereo not given)	none
Cc1ccc(OCC(=O)c2cc(C)n(C3CC3)c2C)c([N+](=O)[O-])n1	none
COc1ccc(-c2nc(CS(=O)(=O)CC(=O)NCCc3cc(OC)ccc3OC)c(C)o2)cc1	none
Cc1ccc(Nc2nnc(SCC(=O)NCCN3C(=O)CSC3=O)s2)cc1C	hcDAF-12 act 12, hgDAF-12 ag 11 | LXR ag inactive | hcDAF12 ag inactive
COc1ccc(CN(C(=O)c2cnccn2)C(C(=O)NC(C)(C)C)c2cc(OC)c(OC)c(OC)c2)cc1 (stereo not given)	none
Cc1cccc2cc3c(nc12)-c1ccccc1C3=O	hcDAF-12 act 7.2 | LXR ag inactive | hcDAF12 ag inactive
CCOC(=O)c1sc(=NC(=O)c2ccc(Cl)s2)n(C)c1C	hcDAF-12 act 6.7 | LXR ag inactive | hcDAF12 ag 15.2
Cc1csc(NC(=O)c2ccc(OCC3CCCO3)cc2)n1 (stereo not given)	hcDAF-12 act 6.7, DAX1 inh-1 4.3, hgDAF-12 ag 12.8 | LXR ag inactive | hcDAF12 ag inactive
COCCCNc1nc2c(-c3cccc(C)c3)nnn2c2ccccc12	hcDAF-12 act 6.9 | LXR ag inactive | hcDAF12 ag inactive
N#C/C(=C\c1ccccc1OCC(=O)O)c1nc2ccccc2[nH]1	hcDAF-12 act 7.8 | LXR ag inactive | hcDAF12 ag inactive
CN/N=C(\Cc1nc2ccccc2[nH]1)c1ccc([N+](=O)[O-])cc1	hcDAF-12 act 7.0 | LXR ag inactive | hcDAF12 ag 7.8
Cc1cc(C)n2c(SCc3cccs3)nnc2n1	none
C=CCN1C=CC(=CC=C(C#N)C#N)C=C1	hcDAF-12 act 8.5, DAX1 inh-2 4.5 | LXR ag inactive | hcDAF12 ag inactive
O=C(/C=C/Nc1cccc([N+](=O)[O-])c1)c1cccs1	hcDAF-12 act 13, ssDAF12 agonist 1.8, hgDAF-12 ag 13 | LXR ag inactive | hcDAF12 ag 14
CCOC(=O)c1nnn(-c2nonc2N)c1COc1c(C=O)cccc1OC	none
Cc1cc(SCC(=O)c2cccs2)nc2ccccc12	hcDAF-12 act 8.8 | LXR ag inactive | hcDAF12 ag inactive
COc1cccc(C(=O)Nc2ccc(NC(=O)C3C4C=CC(C4)C3C(=O)O)cc2)c1 (stereo not given)	hcDAF-12 act 12, ssDAF12 agonist 1.0, hgDAF-12 ag 11 | LXR ag inactive | hcDAF12 ag inactive
O=c1[nH]c2cc3c(cc2cc1CN(Cc1ccccc1)Cc1nnnn1Cc1ccco1)OCCO3	hcDAF-12 act 8.3 | LXR ag inactive | hcDAF12 ag inactive
CN(C)c1nc(C(=O)Nc2ccccc2)nc(N(C)C)n1	hcDAF-12 act 6.7 | LXR ag inactive | hcDAF12 ag inactive
CC(/C=N/N1CCN(c2ccccn2)CC1)=C\c1ccccc1	hcDAF-12 act 6.7 | LXR ag inactive | hcDAF12 ag inactive
CC(=O)Nc1cc(C)nn1-c1nc2ccccc2s1	none
Cc1cc2oc(C(=O)Nc3ccc(S(=O)(=O)Nc4nccs4)cc3)cc(=O)c2cc1Cl	none
Cc1ccccc1N=Nc1c(N)[nH]n(-c2ccccc2)c1=O	hcDAF-12 act 6.8 (no result: DAX1 inh-2) | LXR ag inactive | hcDAF12 ag inactive
O=C(NN=C(Cc1ccccc1)Cc1ccccc1)c1ccc(F)cc1	hcDAF-12 act 6.8 | LXR ag inactive | hcDAF12 ag inactive
CC(C)(C)c1ccc(C(=O)CC(Sc2ccc(Cl)cc2)C(=O)O)cc1 (stereo not given)	none
Cc1cc(C(=O)N(C)Cc2ccc(Br)cc2)no1	none
O=[N+]([O-])c1ccc(N2CCN(S(=O)(=O)c3ccccc3)CC2)cc1NCc1cccnc1	none
c1ccc(CCNC2=NCCCS2)cc1	none
CCN(C(=O)CN1C(=O)c2ccc([N+](=O)[O-])cc2C1=O)C1CCCCC1	none
O=C(NC1CCCCCC1)c1ccc(OCC2CCCO2)cc1 (stereo not given)	hcDAF-12 act 9.8 | LXR ag inactive | hcDAF12 ag inactive
CCOc1ccc(CCNC(=O)CN2C(=O)NC3(CCCc4ccccc43)C2=O)cc1OCC (stereo not given)	none
C=C(C)C1CC=C(C)/C(=N/NC(=O)c2cccc([N+](=O)[O-])c2)C1 (stereo not given)	none
CCN(CC)C(=O)C1CCCN(C(=O)c2ccc3nc(-c4cccc(OC)c4)oc3c2)C1 (stereo not given)	none
COc1cccc(CNC(=O)C2CC(=O)N(c3ccc4c(c3)OCCO4)C2)c1 (stereo not given)	none
C/C(C/C(C)=C1/SC(=S)NC1=O)=C1\SC(=S)NC1=O	hcDAF-12 act 6.8 | LXR ag inactive | hcDAF12 ag inactive
